Measurements from PubChem BioAssay (NCATS).
Results filed as inconclusive are left out. A call without a number means that no potency is given here. Calls of active or inactive are those of the source. The call rests on the fitted dose curve; in most records, active means well fitted cell-killing curve with a large enough effect; inconclusive means small, poorly fitted or top-dose-only effect, or effect the other way; inactive means flat fitted curve, though single readings scatter.

Test: Identifying Small Molecule Inhibitors of Pancreatic Cancer Stem Cells (SN12C, Spheroid) (AID 1259360)
Conditions: Potency: SN12C spheroid viability; series mostly up to 46.1 µM
Source text: Progenitor-like cancer cells, often referred to as cancer stem cells (CSC), are believed to be the drivers of therapeutic resistance and rapid recurrence. CSCs are postulated to reside in specific niches characterized by low oxygen tension, limited nutrient supply, and high redox load. Selectively targeting CSC, alone or in combination with cytotoxic agents, as a means to produce durable remissions is an appealing concept. Modeling these cells in in vitro setting is an important step in finding new therapies and/or targets. Multiple reports highlight that forcing cells in culture into 3-dimensionaly architectures (spheroids) re-establishes key progenitor-like transcriptional signatures. Pancreatic cancer is among the diseases with the most dismal outlook which is driven, largely, by recurance following front-line therapies. […] In hopes of deriving new insight into the targeting of these pancreatic CSCs we examined three established pancreatic cancer cell lines in cytotoxicity assays versus a collection of approved and investigational drugs. Importantly, we screened these lines as traditional monolayer (2D) and spheroid (3D) formats to gain an appreciation of agents with differential activity.
Multicellular tumor spheroids from Panc1, MiaPaCa-2, and the primary low-passage tissue culture line SB.06 were seeded in stem cell media (SCM) in nonadherent 6-well plates coated with hydrogel (Corning Life Sciences, Chelmsford, Mass) and pancreatic spheres generated for 14 days before screening. Cells were seeded into 1536-well solid-bottom white tissue culture treated Greiner Bio One Plates (789173-F) using a MultiDrop Combi (Thermofisher Scientific) dispenser and a small sterile cassette. One column was media alone to be used as a :"no cells" control. The plates were then covered with sterilized stainless steel gasketed lids from Kalypsys. After allowing cells to attach for 4 hours, 23 nL of test compound or control (negative control DMSO and positive control 9.2 uM Bortezomib-final) were added from a 1536-well polypropylene compound source plate to each well using a 1536 head pin tool from Kalypsys. Cells were then incubated for 48 hours at 37C, 95% relative humidity and 5% CO2. After 48 hours, plates were removed from the incubator and 3 uL of CellTiter-Glo (Promega) was added using an Aurora Flying Reagent Dispenser Bioraptor. Plates were incubated at room temperature for 10 minutes prior to reading the luminescence on the Viewlux (PerkinElmer). The relative luciferase units are used to calculate the percent activity using the activity of DMSO in the cells and no cells columns for normalization of no inhibition and full inhibition respectively.
Potency means the concentration at half of the fitted maximal effect.

SMILES	Potency
O=C(NOC[C@H](O)CO)c1ccc(F)c(F)c1Nc1ccc(I)cc1F	0.0053 µM (active)
N#Cc1ccc(C(c2ccc(C#N)cc2)n2cncn2)cc1	inactive
CS(=O)(=O)Oc1ccc2c(NC(N)=O)c(C(=O)c3ccc(Cl)cc3Cl)oc2c1	inactive
Nc1cccc(S(=O)(=O)N2CCCN(S(=O)(=O)c3ccc4c(c3)OCCO4)CC2)c1	inactive
COc1ccc2nc(S(=O)Cc3ncc(C)c(OC)c3C)[nH]c2c1 (stereo not given)	inactive
COc1cc2nccc(Oc3ccc(NC(=O)NC4CC4)c(Cl)c3)c2cc1C(N)=O	inactive
CCC(C)(C)C(=O)O[C@H]1C[C@@H](C)C=C2C=C[C@H](C)[C@H](CC[C@@H]3C[C@@H](O)CC(=O)O3)[C@H]21	inactive
COc1ccc(-c2ccc3c(N4CCOCC4)nc(N4C[C@@H](C)O[C@@H](C)C4)nc3n2)cc1CO	0.372 µM (active)
COc1ccc2c3n(c(=NC(=O)c4cccnc4)nc2c1OC)CCN3	5.9 µM (active)
O=c1[nH]c(-c2ccc(C(F)(F)F)cc2)nc2c1CSCC2	inactive
Cc1cc(-c2nnc3n2CCCCC3)c(C)n1-c1ccc(F)cc1	inactive
C[C@@H]1CN(Cc2ccc(F)cc2)[C@@H](C)CN1C(=O)c1cc2c(C(=O)C(=O)N(C)C)cn(C)c2cc1Cl	16.6 µM (active)
CS(=O)(=O)c1cccc(CNc2nc(Nc3ccc4c(c3)CCC(=O)N4)ncc2C(F)(F)F)c1	inactive
CC1(C)Cc2c(-c3ccccc3)c(-c3ccc(Cl)cc3)c(CC(=O)O)n2C1	inactive
COc1ccc(CC2=NN3C([C@@H](CCc4ccccc4)[C@@H](C)O)=NC(C)C3C(=O)N2)cc1OC (stereo not given in full)	inactive
NC(=O)c1ccc(I)c([N+](=O)[O-])c1	inactive
CC(c1cc2ccccc2s1)N(O)C(N)=O (stereo not given)	inactive
O=S(=O)(N=Cc1c(O)ccc2ccccc12)c1cccs1	inactive
COc1ccc(C2=N[C@H](c3ccc(Cl)cc3)[C@H](c3ccc(Cl)cc3)N2C(=O)N2CCNC(=O)C2)c(OC(C)C)c1	inactive
COc1cc2c(cc1OC)CN(CCc1ccc(NC(=O)c3cccc4c(=O)c5cccc(OC)c5[nH]c34)cc1)CC2	inactive

SMILES	Potency
COc1ccc(-c2c(-c3ccc(O)cc3O)n[nH]c2C)cc1	inactive
S=C(NCc1ccc2c(c1)OCO2)N1CCN(c2ncnc3c2oc2ccccc23)CC1	14.8 µM (active)
Nc1nccc(-c2ccc3noc(-c4ccc(Cl)cc4)c3c2)n1	inactive
CCCc1nn(C)c2c(=O)[nH]c(-c3cc(S(=O)(=O)N4CCN(C)CC4)ccc3OCC)nc12	inactive
O=C(O)[C@@H](c1ccc(OCc2ccc3ccccc3n2)cc1)C1CCCC1	inactive
CNC(=O)c1ccc(C)c(-n2c(C)cc(OCc3ccc(F)cc3F)c(Br)c2=O)c1	4.69 µM (active)
CN[C@@H](C)C(=O)N[C@H]1CCCC[C@H]2CC[C@@H](C(=O)N[C@@H](c3ccccc3)c3cn(CCCCc4ccc(CCCCn5cc([C@@H](NC(=O)[C@@H]6CC[C@@H]7CCCC[C@H](NC(=O)[C@H](C)NC)C(=O)N76)c6ccccc6)nn5)cc4)nn3)N2C1=O	inactive
O=C(Nc1cccnc1)N1CCC(Cc2cccc(Oc3ccc(C(F)(F)F)cn3)c2)CC1	inactive
CCc1cc(Nc2nccc(-c3c(-c4ccc(OC)c(C(=O)Nc5c(F)cccc5F)c4)nc4ccccn34)n2)c(OC)cc1N1CCC(N2CCN(S(C)(=O)=O)CC2)CC1	inactive
COc1ccccc1[C@H](c1cccc2ccccc12)[C@@](C)(C#N)C(=O)N1CCC(c2cccc(C(F)(F)F)c2)CC1	inactive
COc1ccc(COc2cc3oc(=O)c4cc(C(C)O)ccc4c3cc2OC)cc1 (stereo not given)	inactive
Cc1cc(SCc2sc(-c3ccc(C(F)(F)F)cc3)nc2C)ccc1OCC(=O)O	inactive
CCN(CC)CCCC(C)Nc1nc(C)cc(Nc2ccc3nc(C)cc(N)c3c2)n1 (stereo not given)	inactive
CC(C)C[C@H](NC(=O)[C@@H](O)[C@H](N)Cc1ccccc1)C(=O)O	inactive
CCc1ccc(CCOc2ccc(CC3SC(=O)NC3=O)cc2)nc1 (stereo not given)	inactive
Cc1c(C)c2c(c(C)c1O)CCC(C)(COc1ccc(CC3SC(=O)NC3=O)cc1)O2 (stereo not given)	inactive
CCN(CCCO)CCCOc1ccc2c(Nc3cc(CC(=O)Nc4cccc(F)c4)[nH]n3)ncnc2c1	inactive
CC(C)(Sc1ccc(CCN(CCCCC2CCCCC2)C(=O)NC2CCCCC2)cc1)C(=O)O	inactive
CCOc1cc(C=C2C(=O)N(c3ccccc3)N=C2C)cc(Cl)c1OCC(=O)OC	inactive
CCOC(=O)C1=C[C@@]2(CC)CCCN3CCc4c(n1c1ccccc41)[C@H]32	inactive
